Assay results: PubChem BioAssay (NCI)
Where “and” joins values, the source holds several entries; their conditions need not be identical. Identical values can stand only once. Compounds without any hit were thinned out: in the full panel of roughly 79,000, 15% have a hit. A structure can be active in one record and inactive in another. Calls of active or inactive are those of the source. Rule as the data show it: active = growth inhibition above about 70%; inactive = the rest.

Legend:
[1] = NCI Yeast Anticancer Drug Screen. Data for the rad50 strain (AID 155);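 also: 0% = growth of vehicle-only cultures of the same strain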; details: S. cerevisiae rad50 strain growth inhibition, stronger effect = higher value
Method in brief: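 Relative growth inhibition (compound vs vehicle) was measured in yeast with a defined repair-gene alteration.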

[2] = NCI Yeast Anticancer Drug Screen. Data for the mec2-1 strain (AID 157); details: S. cerevisiae mec2-1 strain, stronger effect = higher value
Method in brief: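 Strain: mec2-1 (DNA repair/cell cycle alteration). Compound exposure, then growth measured; inhibition expressed relative to vehicle.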

[3] = NCI Yeast Anticancer Drug Screen. Data for the sgs1 mgt1 strain (AID 161);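 also: 0% = growth of cultures given vehicle only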; details: S. cerevisiae sgs1 mgt1 strain, stronger effect = higher value
Method in brief: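 Test agents were incubated with a DNA-repair-mutant yeast strain. Growth was then read and compared against vehicle-treated controls.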

[4] = NCI Yeast Anticancer Drug Screen. Data for the cln2 rad14 strain (AID 165);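 also: 0% = growth equal to vehicle treated cultures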; details: S. cerevisiae cln2 rad14 strain, stronger effect = higher value
Method in brief: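 Compounds are applied to the cln2 rad14 yeast strain, and growth is then compared with that of vehicle-treated cultures to give inhibition.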

[5] = NCI Yeast Anticancer Drug Screen. Data for the bub3 strain (AID 167); details: S. cerevisiae bub3 mutant strain, stronger effect = higher value
Method in brief: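 Screening used yeast with an engineered genetic alteration affecting cell cycle control. Compound-exposed cultures were compared with vehicle cultures, and reduced growth was taken as inhibition.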

[6] = NCI Yeast Anticancer Drug Screen. Data for the mlh1 rad18 strain (AID 175); details: S. cerevisiae mlh1 rad18 strain growth inhibition, stronger effect = higher value
Method in brief: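 Read-out is yeast growth inhibition, calculated against vehicle-only controls. The compound was applied to a strain engineered with DNA damage repair alterations.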

[7] = at 5.0 µM (retest, dose inferred, filed as 0.5)
[8] = at 50.0 µM (retest, dose inferred, filed as 5.0)

SMILES	growth inhibition [1, 7]	growth inhibition [1, 8]	growth inhibition ([1]; at 50.0 µM)	growth inhibition [2, 7]	growth inhibition [2, 8]	growth inhibition ([2]; at 50.0 µM)	growth inhibition [3, 7]	growth inhibition [3, 8]	growth inhibition ([3]; at 50.0 µM)	growth inhibition [4, 7]	growth inhibition [4, 8]	growth inhibition ([4]; at 50.0 µM)	growth inhibition [5, 7]	growth inhibition [5, 8]	growth inhibition ([5]; at 50.0 µM)	growth inhibition [6, 7]	growth inhibition [6, 8]	growth inhibition ([6]; at 50.0 µM)
c1ccc(-c2nc3ccccc3[nH]2)cc1	1% (inactive)	28% (inactive)	6.4% (inactive) and 34.6% (inactive)	-3% (inactive)	19% (inactive)	-5.55% (inactive) and 5.3% (inactive)	-11% (inactive)	29% (inactive)	-8.85% (inactive) and 1% (inactive)	4% (inactive)	39% (inactive)	-50.4% (inactive) and -4.4% (inactive)	0% (inactive)	24% (inactive)	-13.2% (inactive) and -5.15% (inactive)	0% (inactive)	74% (active)	-0.55% (inactive) and 43% (inactive)
C1=C(CN2CCCCC2)COc2ccccc21	9% (inactive)	30% (inactive)	51.4% (inactive)	1% (inactive)	45% (inactive)	22.9% (inactive)	-7% (inactive)	61% (inactive)	46.5% (inactive)	0% (inactive)	28% (inactive)	65% (inactive)	6% (inactive)	44% (inactive)	59.8% (inactive)	20% (inactive)	54% (inactive)	76.7% (active)
CCCN(CCC)C(=S)N/N=C/c1ccccn1	99% (active)	99% (active)	90.5% (active)	99% (active)	100% (active)	93.1% (active)	98% (active)	99% (active)	92.4% (active)	98% (active)	100% (active)	93.5% (active)	99% (active)	100% (active)	92.5% (active)	99% (active)	99% (active)	89.8% (active)
O=C1NC(=O)c2c1cccc2[N+](=O)[O-]	-7% (inactive)	31% (inactive) and 12% (inactive)	-4.8% (inactive) and 18.4% (inactive)	-20% (inactive) and 2% (inactive)	4% (inactive) and 8% (inactive)	-4% (inactive) and 25% (inactive)	-2% (inactive) and 0% (inactive)	0% (inactive) and 8% (inactive)	9.25% (inactive) and -3.15% (inactive)	-5% (inactive) and 0% (inactive)	-6% (inactive) and -5% (inactive)	45.3% (inactive) and 50.4% (inactive)	37% (inactive) and -2% (inactive)	-4% (inactive) and 8% (inactive)	-1.4% (inactive) and 20.1% (inactive)	-4% (inactive) and -3% (inactive)	3% (inactive) and 13% (inactive)	8.5% (inactive) and 2.2% (inactive)
O=C(c1ccco1)N(C(=S)N1CCN(c2ccccn2)CC1)C1CCCCC1	5% (inactive)	46% (inactive)	73.3% (active)	-7% (inactive)	49% (inactive)	86.7% (active)	0% (inactive)	76% (active)	84.3% (active)	30% (inactive)	60% (inactive)	71.8% (active)	0% (inactive)	40% (inactive)	79% (active)	-14% (inactive)	80% (active)	79.3% (active)
Nc1cc2c(cc1Cl)[nH]c(=O)c1cc(Cl)ccc12	46% (inactive)	65% (inactive)	86.2% (active)	27% (inactive)	14% (inactive)	3.6% (inactive)	26% (inactive)	17% (inactive)	18.3% (inactive)	10% (inactive)	6% (inactive)	-0.9% (inactive)	39% (inactive)	10% (inactive)	-11.3% (inactive)	38% (inactive)	40% (inactive)	22.6% (inactive)
C=CCNC(=O)c1ccccc1SC(C)=O	14% (inactive)	99% (active)	88.9% (active)	33% (inactive)	99% (active)	91.5% (active)	20% (inactive)	99% (active)	89% (active)	23% (inactive)	96% (active)	72% (active)	52% (inactive)	99% (active)	89.2% (active)	18% (inactive)	99% (active)	89.3% (active)
O=[N+]([O-])c1ccc2ccccc2c1O	2% (inactive)	94% (active)	96.7% (active)	8% (inactive)	97% (active)	97.7% (active)	5% (inactive)	97% (active)	95.7% (active)	3% (inactive)	98% (active)	97.4% (active)	-3% (inactive)	93% (active)	95.5% (active)	3% (inactive)	97% (active)	98.5% (active)
c1cc2c3c(cccc3c1)-c1cnccc1-2	31% (inactive)	54% (inactive)	91.1% (active)	36% (inactive)	84% (active)	92.7% (active)	-6% (inactive)	97% (active)	92.9% (active)	48% (inactive)	97% (active)	90.8% (active)	16% (inactive)	98% (active)	92.3% (active)	35% (inactive)	73% (active)	91.8% (active)
C=CCOC(=O)c1ccc(C(=O)OCC=C)cc1	-5% (inactive)	-77% (inactive)	50.6% (inactive)	-11% (inactive)	-32% (inactive)	52.2% (inactive)	-1% (inactive)	-13% (inactive)	78.5% (active)	4% (inactive)	-26% (inactive)	39.4% (inactive)	6% (inactive)	-53% (inactive)	44.8% (inactive)	0% (inactive)	-41% (inactive)	64.3% (inactive)
COc1ccc(/C=C2\CCCC(CN(C)C)C2=O)cc1 (configuration not stated)	-1% (inactive)	8% (inactive)	65.4% (inactive)	-20% (inactive)	13% (inactive)	78.8% (active)	-31% (inactive)	-3% (inactive)	86.2% (active)	-32% (inactive)	9% (inactive)	57.4% (inactive)	-48% (inactive)	23% (inactive)	81.8% (active)	-22% (inactive)	5% (inactive)	84.7% (active)
CC1CC=CCC1C(=O)O (configuration not stated)	8% (inactive)	-1% (inactive)	36% (inactive) and 9.75% (inactive)	2% (inactive)	-2% (inactive)	-17.2% (inactive) and 28.9% (inactive)	2% (inactive)	-3% (inactive)	-10.5% (inactive) and -4.9% (inactive)	13% (inactive)	3% (inactive)	-8.4% (inactive) and -41.3% (inactive)	6% (inactive)	2% (inactive)	33.3% (inactive) and -3.9% (inactive)	4% (inactive)	-5% (inactive)	9.65% (inactive) and 10.2% (inactive)
O=C(Nc1cccc2c(OC(=O)C(Cl)Cl)c(N=Nc3ccc(S(=O)(=O)Nc4nccs4)cc3)cc(N=Nc3ccc(S(=O)(=O)Nc4nccs4)cc3)c12)C(Cl)Cl (tested in a mixture with another compound)	93% (active) and 21% (inactive)	6% (inactive) and 87% (active)	71.8% (active) and 25.1% (inactive)	95% (active) and 10% (inactive)	39% (inactive) and 90% (active)	62% (inactive) and 38.1% (inactive)	94% (active) and 19% (inactive)	29% (inactive) and 88% (active)	67.2% (inactive) and 18.3% (inactive)	93% (active) and 29% (inactive)	34% (inactive) and 88% (active)	56.5% (inactive) and 31.9% (inactive)	90% (active) and 22% (inactive)	41% (inactive) and 88% (active)	50.2% (inactive) and 47.1% (inactive)	85% (active) and 35% (inactive)	-14% (inactive) and 83% (active)	81.3% (active) and 39.8% (inactive)
CO[C@H](C(=O)[C@@H](O)[C@@H](C)O)[C@@H]1Cc2cc3cc(OC4CC(OC5CC(O)C(O)C(C)O5)C(O)C(C)O4)c(C)c(O)c3c(O)c2C(=O)[C@H]1OC1CC(OC2CC(OC3CC(C)(O)C(O)C(C)O3)C(O)C(C)O2)C(O)C(C)O1 (some centres not stated)	12% (inactive)	77% (active)	72.1% (active) and 5.15% (inactive)	7% (inactive)	39% (inactive)	33% (inactive) and -0.5% (inactive)	6% (inactive)	37% (inactive)	62.4% (inactive) and 17.8% (inactive)	21% (inactive)	47% (inactive)	93.2% (active) and 11.2% (inactive)	-2% (inactive)	43% (inactive)	44.5% (inactive) and 24.1% (inactive)	4% (inactive)	33% (inactive)	41.5% (inactive) and 14.4% (inactive)
